Measurements taken from PubChem BioAssay AID492952 (Southern Research Specialized Biocontainment Screening …, 2010).
The whole screen tested about 2,300 compounds, of which about 1,500 (65%) were called active. The rule behind the calls is not given here. So high a share suggests a set chosen from earlier hits. The list shows a part of the results. Entries with a potency or affinity are not part of this list.

assay: replicating M. tuberculosis growth inhibition, dose response, non-replicating M. tuberculosis project, H37Rv (AID 492952); conditions: series mostly up to 50 µM;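 note: Mycobacterium tuberculosis grown in culture; growth inhibition read after a week of incubation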

Which outcome does the source give for `O=C(O)c1ccc(-n2nc(C(F)(F)F)c3c2CCCC3)cc1` here?
Its outcome is “inactive”.

With `CCc1cc2c3c(c1)C(C)CC(C)(C)N3C(=O)/C2=C1\SC(=O)NC1=O` (stereo unspecified) as the compound, how does the outcome read?
The outcome was “inactive”.

For `COc1cccc(-c2nc(C=O)cs2)c1`, which outcome is on record?
The outcome was “inactive”.

With `Cc1cc(C=C2C(=O)N(C)C(=S)N(C)C2=O)c(C)n1-c1cccnc1` as the compound, how does the outcome read?
The outcome was “inactive”.

With `Cc1ccnc(-n2c(C)cc(/C=C3\C(=O)NC(=S)N(C)C3=O)c2C)c1` as the compound, how does the outcome read?
The outcome was “inactive”.

For `CCCCCCCC(=O)NNC(=O)c1ccc(F)cc1`, which outcome is on record?
The outcome was “inactive”.

Which outcome does the source give for `Cc1ccc(S(=O)(=O)CCC(=O)Nc2nc(-c3ccncc3)cs2)cc1` here?
Its outcome is “inactive”.

For `CCCCOc1ccc(NC(=O)CN2CCN(Cc3ccccc3)CC2)cc1`, which outcome is on record?
Its outcome is “inactive”.

With `O=C(NN=C1C2CC3CC1CC(Cl)(C3)C2)c1cccs1` as the compound, how does the outcome read?
Its outcome is “inactive”.

With `Cc1ccc(NC(=O)C2COc3ccccc3O2)nc1` (stereo unspecified) as the compound, how does the outcome read?
Its outcome is “inactive”.

For `CCC(=O)N/N=C/c1ccc(-c2ccc(Cl)cc2)o1`, which outcome is on record?
Its outcome is “inactive”.

With `Cc1cccc(C)c1N1C(=O)CC(N2CCSCC2)C1=O` (stereo unspecified) as the compound, how does the outcome read?
The outcome was “inactive”.

For `CCCCCCCC(=O)N/N=C(/C)c1c(O)cc(C)oc1=O`, which outcome is on record?
The outcome was “inactive”.

For `Cc1cc(CN(C)C)c(O)c(C2(C)CCCCC2)c1`, which outcome is on record?
Its outcome is “inactive”.

With `COc1ccccc1C(c1nnnn1Cc1ccccc1)N1CCC(C(N)=O)CC1` (stereo unspecified) as the compound, how does the outcome read?
The outcome was “inactive”.

For `O=C(N/N=C/c1ccc[nH]1)c1ccc2c(c1)OCO2`, which outcome is on record?
Its outcome is “inactive”.

For `O=C(NCc1cccs1)c1ccc(Br)o1`, which outcome is on record?
The outcome was “inactive”.

Which outcome does the source give for `O=C(CC1CC2CCC1C2)NCc1cccs1` (stereo unspecified) here?
Its outcome is “inactive”.

With `CC(C)c1cc(C(=O)N/N=C/C=C/c2ccccc2)n[nH]1` as the compound, how does the outcome read?
The outcome was “inactive”.

Which outcome does the source give for `Cc1cc(C(=O)N/N=C/c2cccc(Cl)c2Cl)no1` here?
The outcome was “inactive”.

For `O=C(N/N=C/c1cc(Br)cc(Cl)c1O)c1ccc2c(c1)OCO2`, which outcome is on record?
The outcome was “inactive”.

Which outcome does the source give for `CC1(CCc2ccc3c(c2)OCO3)NC(=O)c2ccccc2N1` (stereo unspecified) here?
The outcome was “inactive”.

Which outcome does the source give for `CC1=CC(=O)NP(=O)(Oc2ccc3ccccc3c2)N1` (stereo unspecified) here?
The outcome was “inactive”.

Which outcome does the source give for `CCN(CC)CCNC(=O)c1[nH]c2ccc(OCc3ccccc3)cc2c1C` here?
The outcome was “inactive”.

For `CC(=O)c1c(C)n(C)c2ccc(OC(=O)c3ccco3)cc12`, which outcome is on record?
The outcome was “inactive”.

Which outcome does the source give for `Cc1cc2cc(CNC(=O)COc3ccccc3)ccc2n1C` here?
Its outcome is “inactive”.

For `CCOc1ccc(-c2ccc(SCC)nn2)cc1`, which outcome is on record?
Its outcome is “inactive”.

Which outcome does the source give for `Oc1ccccc1Nc1nc(NCC2CCCO2)c2ccccc2n1` (stereo unspecified) here?
The outcome was “inactive”.

With `CCCCCCC1CC(C)(C(=O)CNc2nncs2)OC1=O` (stereo unspecified) as the compound, how does the outcome read?
The outcome was “inactive”.

With `Cc1cc2nc(CSc3ccc(Cl)cc3)cc(=O)n2[nH]1` as the compound, how does the outcome read?
Its outcome is “inactive”.

With `Cc1cc(C)c2sc(NC(=O)C3=COCCO3)nc2c1` as the compound, how does the outcome read?
Its outcome is “inactive”.

With `O=C(c1nnc(-c2ccc(Cl)cc2)o1)C1CCCC1` as the compound, how does the outcome read?
Its outcome is “inactive”.

For `CN(C)Cc1ccccc1Sc1ccccc1Br`, which outcome is on record?
Its outcome is “inactive”.

With `C(#CCN1CCOCC1)COCc1ccccc1` as the compound, how does the outcome read?
The outcome was “inactive”.

For `CNC(=O)c1[nH]cnc1C(=O)Nc1ccc(Cl)cc1`, which outcome is on record?
Its outcome is “inactive”.

Which outcome does the source give for `COc1ccc(/C(=N/O)C(C)(C)NO)cc1` here?
Its outcome is “inactive”.

With `CC1COC(=O)C(NNc2ccc(Cl)c(Cl)c2)=N1` (stereo unspecified) as the compound, how does the outcome read?
The outcome was “inactive”.

For `O=C(NC(=S)NCCc1ccccc1)c1ccccc1`, which outcome is on record?
Its outcome is “inactive”.

For `CCOC(=O)C1CCCN(Cc2ccc(OCc3ccccc3)cc2)C1` (stereo unspecified), which outcome is on record?
Its outcome is “inactive”.

Which outcome does the source give for `CC(C)c1ccc(N2C(=O)CC(Sc3ncn[nH]3)C2=O)cc1` (stereo unspecified) here?
The outcome was “inactive”.

With `CC1=NN(C(=O)c2csc(C(C)C)c2)C(O)(C(F)(F)F)C1` (stereo unspecified) as the compound, how does the outcome read?
Its outcome is “inactive”.

With `CC1=NN(C(=O)c2csc(C)c2)C(O)(C(F)(F)F)C1` (stereo unspecified) as the compound, how does the outcome read?
The outcome was “inactive”.

With `O=C(COC(=O)c1ccc(Br)o1)Nc1ncc([N+](=O)[O-])s1` as the compound, how does the outcome read?
Its outcome is “inactive”.

Which outcome does the source give for `Nc1cccn2c(-c3ccc(Cl)cc3)cnc12` here?
The outcome was “inactive”.

For `CC1CC(C)CN(CCOCCSc2ccc(Cl)cc2)C1` (stereo unspecified), which outcome is on record?
The outcome was “inactive”.

Which outcome does the source give for `Clc1ccc(CN2C3=NCCCN3c3ccccc32)cc1` here?
The outcome was “inactive”.

Which outcome does the source give for `COc1ccc(C(=O)CCS(=O)(=O)c2ccc(C)cc2)cc1OC` here?
Its outcome is “inactive”.

Which outcome does the source give for `O=C1CC(=O)CC(c2ccccc2)C1` here?
Its outcome is “inactive”.

Which outcome does the source give for `CCN1CCC(=NNC(=O)c2ccco2)CC1` here?
The outcome was “inactive”.

With `O=C(NCc1nnc(SC/C=C/c2ccccc2)o1)c1ccco1` as the compound, how does the outcome read?
Its outcome is “inactive”.

With `Cc1occc1C(=O)N/N=C/C(Br)=C\c1ccccc1` as the compound, how does the outcome read?
The outcome was “inactive”.

Which outcome does the source give for `O=C(Nc1nnc(COc2ccc(Cl)cc2)s1)c1ccco1` here?
The outcome was “inactive”.

With `CC1=NN(C(=O)CCCc2ccccc2)C(O)(C(F)(F)F)C1` (stereo unspecified) as the compound, how does the outcome read?
Its outcome is “inactive”.

With `Cc1cc(C)cc(OC(=O)c2cccnc2)c1` as the compound, how does the outcome read?
Its outcome is “inactive”.

Which outcome does the source give for `Cc1n[nH]c(C)c1CCNC(=O)C1CCC(=O)N(Cc2ccccc2F)C1` (stereo unspecified) here?
Its outcome is “inactive”.

For `COc1ccc2c3c(cccc13)OCC2=O`, which outcome is on record?
Its outcome is “inactive”.

For `O=C1/C(=C/c2cccs2)COc2ccccc21`, which outcome is on record?
The outcome was “inactive”.

Which outcome does the source give for `S=C1NC2(CCCC2)N=C1c1ccccc1` here?
The outcome was “inactive”.

Which outcome does the source give for `CCOC(=O)Nc1cccc(OCC(=O)Nc2ccc(OC)cc2OC)c1` here?
The outcome was “inactive”.

For `CCOc1ccc(C(=O)N/N=C(/C)C2C(=O)c3ccccc3C2=O)cc1`, which outcome is on record?
The outcome was “inactive”.

For `NC(=O)COc1ccc2cc(-c3ccc(F)cc3)c(=O)oc2c1`, which outcome is on record?
The outcome was “inactive”.

With `CCOc1c(OC(C)=O)ccc(/C=C2\N=C(SCC)SC2=O)c1[N+](=O)[O-]` as the compound, how does the outcome read?
Its outcome is “inactive”.

With `COc1ccc(-c2nnc(SCC(C)C)o2)cc1` as the compound, how does the outcome read?
Its outcome is “inactive”.

With `Cc1ccc(CSc2nnc(-c3cccnc3)o2)cc1` as the compound, how does the outcome read?
The outcome was “inactive”.

With `O=[N+]([O-])c1ccc(CSc2nnc(-c3cccnc3)o2)cc1` as the compound, how does the outcome read?
The outcome was “inactive”.

For `Brc1ccc(CSc2nnc(-c3ccco3)o2)cc1`, which outcome is on record?
The outcome was “inactive”.

For `O=C1CC(N2CCC(C(=O)N3CCCCC3)CC2)C(=O)N1` (stereo unspecified), which outcome is on record?
The outcome was “inactive”.

Which outcome does the source give for `C#CCSc1nnc(-c2ccc(O)cc2)o1` here?
Its outcome is “inactive”.

For `CC(C)c1ccc(OCC(=O)NCc2ccccc2)cc1`, which outcome is on record?
The outcome was “inactive”.

With `O=C(NCc1ccc(F)cc1)c1cnccn1` as the compound, how does the outcome read?
Its outcome is “inactive”.

For `Cc1cc(Br)ccc1OCCCCN1CCCCC1`, which outcome is on record?
The outcome was “inactive”.

With `COc1ccc(Cc2nnc(-c3ccccc3)o2)cc1` as the compound, how does the outcome read?
The outcome was “inactive”.

For `O=C(c1ccc(-c2ccc([N+](=O)[O-])cc2)o1)N1CCN(S(=O)(=O)c2cccs2)CC1`, which outcome is on record?
The outcome was “inactive”.

For `Cc1ccc2[nH]c3c(c2c1)CCCC3NCCO` (stereo unspecified), which outcome is on record?
Its outcome is “inactive”.

Which outcome does the source give for `COCCCn1c(=NC(=O)c2ccccc2)c(C#N)cc2c(=O)n3cccc(C)c3nc21` here?
Its outcome is “inactive”.

With `Cc1cc(Cl)ccc1NNC(=O)c1c(C)noc1C` as the compound, how does the outcome read?
Its outcome is “inactive”.

Which outcome does the source give for `CCOC(=O)c1ccsc1NC(=O)CCS(=O)(=O)c1ccccc1` here?
The outcome was “inactive”.

With `CCOC(=O)c1sc(NC(=O)CCN2CCOCC2)c(C(=O)OCC)c1C` as the compound, how does the outcome read?
Its outcome is “inactive”.

For `Nc1ccc(Nc2ccccc2)cc1`, which outcome is on record?
The outcome was “inactive”.

With `CC1(C)CC(=O)C=C(Nc2ccccc2N)C1` as the compound, how does the outcome read?
The outcome was “inactive”.

With `Cc1ccc(Sc2ncccc2N)cc1` as the compound, how does the outcome read?
Its outcome is “inactive”.
